# The list is not random: actives were taken first. Their share in the collection is about 19%.
# ELG1 repair inh – ELG1-dependent DNA repair inhibition; HEK293T ELG1-luciferase reporter, luminescence, 16 h; DNA damage induced by 5-fluorouridine; Potency, µM (highest dose often 46.1 µM), inactives show at the top dose activity change, negative = inhibition, most hits filed as inhibitors; 2.3% of 330,000 active; also: potency is read from the fitted curve at half-maximal effect; nearly all actives have a fitted effect of over 55% in size
#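 In this reporter screen, reduction of luminescence relative to DMSO vehicle indicated activity. Compounds and 5-fluorouridine were added together to 2,000 cells per well, incubated for 16 hr at 37 °C, then developed with ONE-Glo.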
# HT1080NT lethal – kills 2HG-producing HT-1080-NT fibrosarcoma cells. HT-1080-NT fibrosarcoma viability, CellTiter-Glo ATP luminescence, 48 h. Potency, µM (titrated, usually from 46.1 µM), without a hit: at the highest dose activity, negative = less viability, usual class: cytotoxic. 1.6% of 360,000 active;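 also: NT is the 2HG producing partner of a matched IDH1 knockdown line; potency is read from the fitted curve at half-maximal effect; 0% = DMSO-treated cells and -100% = media-only wells without cells; nearly all actives have a fitted effect of over 55% in size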
#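 Fibrosarcoma NT cells, 750 per well in 5% FBS RPMI, were exposed to compound for 48 hours. Viability: CellTiter-Glo luminescence.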
# DT40 TDP1 CPT – growth inhibition of DT40 Tdp1-/-;hTDP1 cells with camptothecin (screen for TDP1 inhibitors); chicken DT40 Tdp1-/-;hTDP1 cells + 20 nM CPT, ATP luminescence, 48 h; Potency, µM (titrated, usually from 46.2 µM), for the others: at the top dose activity change, negative = growth inhibition, most hits filed as inhibitors; 12% of 420,000 active; also: potency is read from the fitted curve at half-maximal effect; nearly all actives have a fitted effect of over 55% in size
#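 Chicken DT40 Tdp1-/- cells complemented with human TDP1, 400 cells/well, exposed to compounds plus 20 nM camptothecin for at least 48 h at 37 C; viability read as ATP content by CellTiter-Glo luminescence.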
# HT1080 IDH1KD tx – toxicity to HT-1080 IDH1 knockdown cells (counter line); HT-1080 IDH1 knockdown viability, ATP luminescence, 48 h; Potency, µM (series often up to 46.1 µM), without a hit: top-dose activity, negative = toxicity, actives largely listed as cytotoxic; 2% of 360,000 active;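 also: potency is read from the fitted curve at half-maximal effect; 0% = DMSO wells and -100% = cell-free medium wells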
#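 Using the IDH1-knockdown HT-1080 line run in the same batch and compound series as the NT line, viability after 48 h at 37 °C was determined by CellTiter-Glo luminescence and expressed as % activity.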
# DT40 TDP1 no CPT – qHTS for Inhibitors of human tyrosyl-DNA phosphodiesterase 1 (TDP1): qHTS in cells in absence of CPT; DT40 Tdp1-/- hTDP1 cells, no CPT, ATP luminescence, 48 h; Potency, µM (doses to about 46.2 µM), for inactives: at the top dose activity change, negative = growth inhibition, hits mostly inhibitors; 15% of 420,000 active; also: potency is read from the fitted curve at half-maximal effect; nearly all actives have a fitted effect of over 55% in size
#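 A cellular qHTS used chicken DT40 cells lacking endogenous Tdp1 but carrying stably transfected human TDP1. Compounds were applied without camptothecin, and cell growth kinetics were judged by ATP-dependent luminescence after ≥48 hr.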
# IL-1B inflam inh – inhibitors of inflammasome signaling (IL-1 beta secretion); THP-1 LPS/ATP IL-1B secretion, AlphaLISA, 16 h; hits give low values; activity change, % at 57.5 µM; 4.7% of 360,000 active; in the data active = activity change below about -50%; inconclusive = mostly about -30% to -49%
#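 THP-1 cells pretreated 1 hr with compounds (up to 57.5 uM final), then stimulated with LPS (250 ng/mL final) plus ATP (1.25 mM final); secreted IL-1B measured by AlphaLISA after 16 hr, decreased signal indicating inhibition.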
# Starred values were filed as active, the others as inactive; ? = inconclusive; · = no result given; [ ] = dose if it differs, or a comment. Unless noted, calls follow the shape of the dose curve; as a rule, active = well fitted curve in the direction sought with a large enough effect; inconclusive = small, poorly fitted or top-dose-only effect, or another doubt; inactive = no such curve, though single readings can be large; an effect the other way counts as inactive or inconclusive. Unless noted, % is scaled to controls: 0 for no effect and ±100 for the full control effect.
SMILES,ELG1 repair inh,HT1080NT lethal,DT40 TDP1 CPT,HT1080 IDH1KD tx,DT40 TDP1 no CPT,IL-1B inflam inh
CCCn1c(=O)c2c(nc3n2CCCN3CCc2ccccc2)n(C)c1=O,?,3%,?,-1%,?,1
COc1cccc(CNC(=O)C(=O)NCC(c2cccs2)S(=O)(=O)c2cccs2)c1 (stereo not given),·,·,?,·,21µM*,·
O=C1CC(c2cc(Br)ccc2F)c2cc3c(cc2N1)CCC3 (stereo not given),?,1.8µM*,2.9µM*,1.3µM*,2.6µM*,55
Cc1cccc(N2C(=O)CC(Sc3nccc(C)n3)C2=O)c1 (stereo not given),1%,17%,?,9%,-21%,24
Cc1cccc2c1-c1sc(C(=O)NCc3ccccc3Cl)cc1CO2,·,·,16µM*,·,26µM*,·
NC(C(=O)O)C1CC(Cl)=NO1 (stereo not given),-1%,·,·,·,·,·
COc1cc(C(=S)N2CCCCC2)ccc1OCC(=O)Nc1ccc(F)cc1,3%,-21%,?,-5%,?,-25
CN(C)CCCN(C(=O)c1ccc([N+](=O)[O-])s1)c1nc2cc3c(cc2s1)OCCO3,?,-2%,2.9µM*,-2%,3.3µM*,-96*
CCc1cc(C(=O)N2CCCC(CNC(=O)c3ccc(-c4ccccc4)cc3)C2)no1 (stereo not given),?,1%,?,0%,16µM*,-23
COc1ccc([C@H]2C[C@@H](n3cc(-c4ccc(F)cc4)nn3)[C@H](O)CN2CC2CCCCC2)cc1,·,3%,?,2%,?,22
CCOC(=O)C1CCC/C1=N\NC(=O)CN(c1cc(OC)ccc1OC)S(=O)(=O)c1ccccc1 (stereo not given),2%,1%,-9%,3%,?,?
COc1ccc(CN(C)C[C@@H]2OCCCC[C@H](C)Oc3ccc(NC(=O)Nc4ccc(F)cc4)cc3C(=O)N([C@H](C)CO)C[C@H]2C)cc1,·,21µM*,?,?,?,?
COc1ccc(-n2nnc(-c3nsc(NC(=O)c4cccs4)n3)c2C)cc1OC,·,·,-28%,·,-28%,·
Cc1cccc(C(=O)N[C@H](C(=O)Nc2ccc(C)c(S(=O)(=O)N3CCOCC3)c2)C(C)C)c1,?,0%,?,-6%,?,-16
COCCCn1cnc2c(c1=O)c1nc3ccccc3nc1n2-c1ccc(C)cc1,-8%,4%,?,-5%[9.24 µM],?,-17
COc1ccc(-c2csc3ncnc(N4CCN(S(=O)(=O)c5cccc(Br)c5)CC4)c23)cc1,?,7%,23µM*,0%,9.2µM*,3
CCCNC(=O)Nc1ccc2c(c1)OC[C@H](C)N(C(=O)C1CCCCC1)C[C@@H](C)[C@H](OC)CN(C)C2=O,·,17%,-25%,17%,-12%,26
COc1ccc(CCC(=O)NC2CC(=O)N(c3ccc(OC)cc3)C2)cc1 (stereo not given),·,·,-21%,·,1%,·
Cc1cc(C)cc(NC(=O)Cn2cc(C(=O)C3CCCCC3)c3ccccc32)c1,·,·,18µM*,·,23µM*,·
O=C(CN1CCN(c2cnn(-c3ccccc3)c(=O)c2Cl)CC1)NC1CCS(=O)(=O)C1 (stereo not given),24%,17%,1%,18%,1%,4
CC1(C)CC(=O)C=C(NC2=CC3OC(c4ccccc4)OCC3OC2=O)C1 (stereo not given),13µM*,?,5.8µM*,21µM*,6.5µM*,-25
CN(Cc1ccccc1)S(=O)(=O)c1ccc(OCC(=O)N2CCC(C(N)=O)CC2)cc1,21%,0%,-26%,0%,-25%,12
CCCNC(=O)c1onc(CSc2ccc(F)c(F)c2)c1C(=O)NCCC,·,7%,15µM*,2%,?,1
CCC(CO)Oc1cc(NCc2ccc(C(C)(C)C)cc2)c2ncn(C(C)C)c2c1 (stereo not given),?,?,13µM*,?,15µM*,35
CCOC(=O)N1C(=O)[C@@](CC)(c2ccccc2)N1C(=O)OCC,-9%,-6%,8.2µM*,2%,13µM*,·
SMILES,ELG1 repair inh,HT1080NT lethal,DT40 TDP1 CPT,HT1080 IDH1KD tx,DT40 TDP1 no CPT,IL-1B inflam inh
Cc1ccc2nc(-c3ccc(C)o3)c(Nc3ccccc3)n2c1,·,-6%,3.5µM*,15%,4.5µM*,·
CCN1C(Br)=CCc2ccccc21,·,·,6%,·,-11%,·
COc1ccc(S(=O)(=O)N2CCN(C(=O)c3ccc([N+](=O)[O-])o3)CC2)cc1,?,?,10µM*,?,21µM*,-82*
O=C1Cc2cc(S(=O)(=O)Nc3ccccc3Cl)cc3c2N1CCC3,2%,-3%,-6%,4%,11%,-13
Cc1ccc(NC=C(S(=O)(=O)c2ccccc2)S(=O)(=O)c2ccccc2)c(C)c1,-5%,12%,?,12%,21µM*,-15
COc1cc(/C=C2/SC(=S)N(CC(=O)Nc3cccnc3)C2=O)cc(OC)c1OC,8%,2%,-6%,7%,-11%,0
CCc1ccc(NC(=O)Cn2c(=O)n(-c3ccc(Cl)c(Cl)c3)c(=O)c3c(C)c(C)sc32)cc1,·,·,-13%,·,0%,·
COCCNC(=S)N/N=C(\C)c1cccc(C(F)(F)F)c1,-3%,20%,?,19%,21µM*,-9
Cn1c2c(c(=O)n(C)c1=O)C(c1cc(Br)ccc1F)CC(=O)N2 (stereo not given),·,·,10%,·,-22%,·
CN1CCN(CC(O)COC(c2ccc(Cl)cc2)c2ccc(Cl)cc2)CC1 (stereo not given),11%,?,?,?,?,-22
Oc1ccccc1C=Nc1cccc2ccccc12,-23%,-3%,-2%,-12%,-2%,14
O=C(Nc1ccccc1N1CCOCC1)c1cc(-c2ccco2)nc2ccccc12,5.2µM*,?,21µM*,-23%,21µM*,-17
Cc1cc(C)n(C(=O)c2cccc([N+](=O)[O-])c2C)n1,-15%,0%,-26%,-7%,-9%,-1
CCc1nc(SCC(=O)N2CCC(C)CC2)c2c(=O)n(C)c(=O)n(C)c2n1,21µM*,6%,?,-9%,26µM*,27
CC(C)c1cc(C(F)(F)F)n2nc(C(=O)Nc3ccc(-n4cnnn4)cc3)cc2n1,0%,8%,0%,5%,18%,-13
COc1cc(N(C)C)ccc1C=c1c2ccccc2n2c1cc(-c1ccccc1)[n+]2C,·,?,0.52µM*,12µM*,0.37µM*,-100*
O=[N+]([O-])c1ccc2[nH]c(O)c(N=NC(=S)Nc3cccnc3)c2c1,11%,-12%,-1%,2%,6%,64
COc1ccccc1NC(=O)CCc1nc2sc3c(c2c(=O)[nH]1)CCCC3,?,-27%,12µM*,-19%,2.9µM*,23
CCCCSc1nnc([C@H](CC(C)C)NC(=O)OC(C)(C)C)o1,-17%,3%,18µM*,0%,?,37
Cc1ccc(NC(=O)CSc2nc3ccc(Nc4nc(N5CCOCC5)nc(N5CCOCC5)n4)cc3s2)cc1,?,0%,?,2%,18µM*,21
CCc1nnc(NC(=O)CSc2nccn2Cc2ccc(C)cc2)s1,·,·,-23%,·,-24%,·
